In the library only some 6.1% were active in any assay of this set; here they are far more common.
VP16 counter: VP16 counterscreen qHTS for inhibitors of ROR gamma transcriptional activity. Drosophila S2 Gal4-VP16 UAS-luciferase, luminescence, 20 h. Potency, µM (series often up to 53.6 µM), most hits filed as inhibitors. 310,000 tested, 3.5% active. AID 2546, 2010;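 note: Gal4-VP16 expression switched on by copper sulfate through the metallothionein promoter; nearly all actives have a fitted effect of over 50% in size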
ATXN2 expr inh: Primary qHTS for Inhibitors of ATXN expression; HEK-293 ATXN2-luciferase reporter, luminescence, 24 h; Potency, µM (top dose mostly 57 µM), most hits filed as inhibitors; 360,000 tested, 0.72% active; note: nearly all actives have a fitted effect of over 55% in size
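ATXN2-luciferase reporter cells (luciferase flanked by upstream and downstream ATXN2 gene portions) were treated 24 h at 37 °C with compounds at up to 57 uM. SteadyGlo luminescence gave expression; GF-AFC fluorescence gave viability.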
HepG2 viability: qHTS for Inhibitors of TGF-b: Cytotox Counterscreen; Potency, µM (top dose mostly 46.1 µM), actives largely listed as cytotoxic; 410,000 tested, 0.76% active; HepG2 CAGA-GFP viability, ATP luminescence, 18 h
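CellTiter-Glo luminescence gave cytotoxicity after 18 hours at 37 degrees C. The cells were HepG2 CAGA-GFP in 1% FBS DMEM, stimulated with 500 pg/mL TGF-beta after compound addition. %Activity was normalised to no-cell wells (complete cell-killing) and DMSO (no toxicity), and curves were fitted and classified.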
TGFb SMAD3 inh: qHTS for Inhibitors of TGF-b; HepG2 CAGA-GFP TGF-b/SMAD3 reporter, GFP fluorescence, 18 h; TGF-beta stimulated, 500 pg/mL final; 410,000 tested, 1.2% active; Potency, µM (titrated, usually from 46.1 µM), actives largely listed as inhibitors; AID 588855, 2011; note: nearly all actives have a fitted effect of over 65% in size
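Per well, imaged GFP fluorescence of HEPG2 CAGA-GFP cells gives the signal; cells get compound, then TGF-beta (500 pg/mL final), 18 h at 37 degrees C; %Activity versus -TGF-beta and +DMSO controls.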
S2 tox: Viability Counterscreen for Primary qHTS for Inhibitors of ATXN expression; S2 cells (HEK-293 line with an ATXN2-luciferase reporter) viability, CellTiter-Fluor protease fluorescence, 24 h; Potency, µM (highest dose often 56.7 µM), most hits filed as cytotoxic; 400,000 tested, 0.49% active; AID 651635, 2014; note: nearly all actives have a fitted effect of over 40% in size
RORg inh: qHTS for inhibitors of ROR gamma transcriptional activity; Nuclear receptor ROR-gamma (Mus musculus), P51450; Drosophila S2 Gal4-RORgamma UAS-luciferase reporter, 20 h; Potency, µM (highest dose often 53.6 µM), most hits filed as inhibitors; 310,000 tested, 5.4% active; note: nearly all actives have a fitted effect of over 60% in size
Target sequence (P51450 whole entry, looked up, the tested form may be a part): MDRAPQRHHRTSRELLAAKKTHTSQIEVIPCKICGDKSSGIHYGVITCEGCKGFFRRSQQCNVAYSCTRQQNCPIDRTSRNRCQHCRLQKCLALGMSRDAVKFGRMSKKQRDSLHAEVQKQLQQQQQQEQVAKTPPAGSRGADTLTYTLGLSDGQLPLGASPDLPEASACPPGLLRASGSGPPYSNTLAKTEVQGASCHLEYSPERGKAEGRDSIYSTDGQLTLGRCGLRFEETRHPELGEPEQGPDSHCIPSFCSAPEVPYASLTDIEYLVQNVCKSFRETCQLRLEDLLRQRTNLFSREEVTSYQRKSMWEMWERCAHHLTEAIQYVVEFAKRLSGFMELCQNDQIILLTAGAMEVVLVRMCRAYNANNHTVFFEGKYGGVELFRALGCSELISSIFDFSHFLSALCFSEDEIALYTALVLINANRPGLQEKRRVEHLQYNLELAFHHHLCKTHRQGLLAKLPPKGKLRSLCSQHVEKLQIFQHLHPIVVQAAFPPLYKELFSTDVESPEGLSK
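Stable Schneider cell line, Gal4 DNA-binding domain fused to ROR gamma, UAS-luciferase. Cmpd 1 hr RT → CuSO4 700 uM final → 20 hr RT → luciferase reagent 10 min → luminescence.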
Hits are given with their value; [ ] = dose if it differs, or a comment. Calls come from the whole dose curve; as a rule, active = well fitted curve in the direction sought with a large enough effect; inconclusive = small, poorly fitted or top-dose-only effect, or another doubt; inactive = no such curve, though single readings can be large; an effect the other way counts as inactive or inconclusive.

Results for Cc1ccc(-n2ccc(=O)c(-c3ccnc(SCc4cccc(Cl)c4)n3)n2)cc1 ?
VP16 counter: inactive; ATXN2 expr inh: inactive; HepG2 viability: inactive; TGFb SMAD3 inh: inactive; S2 tox: inactive; RORg inh: 0.282µM

Results for CCc1c(C2(O)CCCCC2)[nH]c2ccc(C(F)(F)F)cc12 ?
VP16 counter: inactive; ATXN2 expr inh: inactive; HepG2 viability: inactive; TGFb SMAD3 inh: 11µM; RORg inh: inconclusive

Results for O=C(/C=C/c1ccco1)Nc1nc(-c2ccccn2)cs1 ?
VP16 counter: 11µM; HepG2 viability: inactive; TGFb SMAD3 inh: inconclusive; S2 tox: inactive; RORg inh: 2.8µM

Results for Cn1nnnc1Sc1ncnc2scc(-c3ccc([N+](=O)[O-])cc3)c12 ?
ATXN2 expr inh: 7.1µM; HepG2 viability: inactive; TGFb SMAD3 inh: 13µM; S2 tox: 16µM

What do the screens show for `CCOC(=O)c1cc(C)n(CC2CCC(C(=O)Nc3ccc(Cl)cc3)CC2)c1C` (centres undefined)?
HepG2 viability: inactive; TGFb SMAD3 inh: 8.9µM

What do the screens show for `O=C(N/N=C/c1cc(Cl)ccc1O)c1ccncc1`?
VP16 counter: inconclusive; ATXN2 expr inh: inconclusive; HepG2 viability: 12.6µM; TGFb SMAD3 inh: inconclusive; S2 tox: inactive; RORg inh: 3.16µM

Results for COc1cccc(N2CCN(C(=O)CCCn3c(=O)[nH]c4ccc(Br)cc4c3=O)CC2)c1 ?
ATXN2 expr inh: inconclusive; HepG2 viability: inactive; TGFb SMAD3 inh: inconclusive; S2 tox: inconclusive

What do the screens show for `CC(C)(C)OC(=O)NCCCC[C@H](NC(=O)c1nc[nH]c1C(=O)NCc1ccccc1)C(=O)OC(C)(C)C`?
VP16 counter: inconclusive; ATXN2 expr inh: inconclusive; HepG2 viability: inactive; TGFb SMAD3 inh: inconclusive; S2 tox: inconclusive; RORg inh: 14µM

What do the screens show for `CC(Nc1ncnc2c1cnn2-c1cccc(Cl)c1)c1ccccc1` (centres undefined)?
ATXN2 expr inh: inactive; HepG2 viability: inactive; TGFb SMAD3 inh: inconclusive; S2 tox: inconclusive

What do the screens show for `CCOc1ccc(/C=N/NC(=O)c2nnn(-c3nonc3N)c2-c2ccc(OCC)cc2)cc1`?
VP16 counter: inconclusive; ATXN2 expr inh: inactive; HepG2 viability: inactive; TGFb SMAD3 inh: inactive; S2 tox: inactive; RORg inh: inconclusive

How did COCCCNC(=O)c1ccc2c(=O)n(Cc3ccc(Cl)cc3)c(=S)[nH]c2c1 do in these assays?
VP16 counter: inconclusive; HepG2 viability: inactive; TGFb SMAD3 inh: inactive; S2 tox: inactive; RORg inh: 18µM

What do the screens show for `CCC1CN(C(=O)N2CCC(C(=O)NCCc3ccccc3C)CC2)c2ccccc2O1` (centres undefined)?
HepG2 viability: inactive; TGFb SMAD3 inh: inconclusive

How did CCC(=O)N1c2ccccc2CC1C(=O)NCc1cccc(OC)c1OC (centres undefined) do in these assays?
ATXN2 expr inh: inactive; HepG2 viability: inactive; TGFb SMAD3 inh: inactive; S2 tox: inactive

What do the screens show for `Cc1ccc(S(=O)(=O)c2c(Nc3cc(C)ccc3C)sc(C(=O)c3ccc4c(c3)OCO4)c2N)cc1`?
HepG2 viability: inactive; TGFb SMAD3 inh: inactive

How did C/C(=N/NC(=O)c1cccs1)c1ccc(NC(=O)COc2ccc(Cl)cc2Cl)cc1 do in these assays?
VP16 counter: inactive; ATXN2 expr inh: 12.6µM; HepG2 viability: inactive; TGFb SMAD3 inh: inactive; S2 tox: 11.2µM; RORg inh: inactive

What do the screens show for `CCCCN(CC)C(=O)CSc1nc2n[nH]c(C)c2c(=N)n1-c1cccc(OC)c1`?
HepG2 viability: inactive; TGFb SMAD3 inh: 4.5µM

Results for COc1ccc(CNC(=O)c2cccc(-n3cnc4cccnc43)c2C)cc1 ?
HepG2 viability: inactive; TGFb SMAD3 inh: inactive

What do the screens show for `Cc1cc(C(=O)CN2CCC(C)CC2)c(C)n1-c1ccccc1F`?
VP16 counter: 4.5µM; ATXN2 expr inh: inconclusive; HepG2 viability: inactive; TGFb SMAD3 inh: inactive; S2 tox: inactive; RORg inh: 5.6µM

Results for Cc1ccc(-c2ccc(CN3C(C)C(=O)N(Cc4cn(CCC5OCCO5)nn4)CCS3(=O)=O)cc2)cc1 (centres undefined) ?
ATXN2 expr inh: inactive; HepG2 viability: inactive; TGFb SMAD3 inh: inactive; S2 tox: inactive

How did Cn1c(OCc2cccnc2)nc2c1c(=O)n(Cc1ccccc1)c(=O)n2C do in these assays?
VP16 counter: 6.31µM; ATXN2 expr inh: inactive; HepG2 viability: inactive; TGFb SMAD3 inh: inactive; S2 tox: inactive; RORg inh: 11.2µM

What do the screens show for `Cc1nn(-c2ccccc2)c(Cl)c1C(=O)Nc1nnc(C2CCCC2)s1`?
VP16 counter: inconclusive; ATXN2 expr inh: inactive; HepG2 viability: inactive; TGFb SMAD3 inh: inactive; S2 tox: inactive; RORg inh: 7.9µM

What do the screens show for `Cn1ccnc1SCC(=O)c1cccc(Br)c1`?
VP16 counter: inactive; ATXN2 expr inh: inactive; HepG2 viability: inactive; TGFb SMAD3 inh: inactive; S2 tox: inactive; RORg inh: inactive

How did O=C(O)C/C(=C\c1cccc(NC(=O)c2ccccc2Cl)c1)c1nc2ccccc2s1 do in these assays?
VP16 counter: inactive; ATXN2 expr inh: inactive; HepG2 viability: inactive; TGFb SMAD3 inh: inactive; S2 tox: inactive; RORg inh: inactive

Results for CCOc1ccccc1NC(=O)C(=O)CC(=O)c1ccc(OC)cc1 ?
VP16 counter: 4µM; ATXN2 expr inh: inactive; HepG2 viability: inactive; TGFb SMAD3 inh: inactive; S2 tox: inactive; RORg inh: 6.3µM

How did O=C(O)c1cc(/C=C/c2ccc(N3CCOCC3)cc2)nc2ccccc12 do in these assays?
VP16 counter: 5µM; ATXN2 expr inh: inconclusive; HepG2 viability: inactive; TGFb SMAD3 inh: inactive; RORg inh: 6.3µM

Results for O=C(Nc1nnc(-c2ccccc2)o1)Nc1ccccc1Cl ?
VP16 counter: inactive; ATXN2 expr inh: inactive; HepG2 viability: inactive; TGFb SMAD3 inh: inactive; S2 tox: inactive; RORg inh: inactive

Results for CCCCNC(=O)c1ccc(Cn2c(=S)[nH]c3c([nH]c4ccc(OC)cc43)c2=O)cc1 ?
VP16 counter: 18µM; ATXN2 expr inh: inconclusive; HepG2 viability: inactive; TGFb SMAD3 inh: inconclusive; RORg inh: 13µM

What do the screens show for `Cc1c(Cl)cccc1NC(=O)CC(c1ccc(F)cc1)N1Cc2ccccc2C1=O` (centres undefined)?
HepG2 viability: inactive; TGFb SMAD3 inh: 18µM

Results for COc1ccc(-c2nc(S(=O)(=O)c3ccc(Cl)cc3)c(NCc3ccccc3)o2)cc1 ?
ATXN2 expr inh: inactive; HepG2 viability: inactive; TGFb SMAD3 inh: inactive; S2 tox: inactive

Results for Oc1ccc(C[C@H]2CN([C@@H](Cc3ccccc3)CN3CCC[C@@H]3CN3C(=S)NC[C@@H]3Cc3ccccc3)C(=S)N2CC2CCCCC2)cc1 ?
ATXN2 expr inh: inactive; HepG2 viability: inactive; TGFb SMAD3 inh: 13µM; S2 tox: inconclusive

How did COc1cccc(C2=NC(C)(C)NC(c3ccccc3O)C2)c1 (centres undefined) do in these assays?
VP16 counter: inactive; ATXN2 expr inh: inactive; HepG2 viability: 18µM; TGFb SMAD3 inh: inconclusive; S2 tox: inactive; RORg inh: inactive

Results for CCC1(C)Cc2nc3[nH]c(=S)n(-c4ccccc4)c(=O)c3cc2CO1 (centres undefined) ?
VP16 counter: inconclusive; ATXN2 expr inh: inactive; HepG2 viability: inactive; TGFb SMAD3 inh: inactive; S2 tox: inactive; RORg inh: 2.8µM
